LASV entry inh = blocks Lassa virus binding to or entry into cells; Lassa virus pseudotype entry inhibition, cell reporter; Potency, µM (titrated, usually from 37.9 µM), for the others: at the top dose activity change, negative = inhibition, most hits filed as inhibitors; hit rate 1.2% among 300,000; AID 540256; calls by dose curve; tested in HEK293 cells; also: potency is read from the fitted curve at half-maximal effect; nearly all actives have a fitted effect of over 50% in size
HCMV antiviral = blocks human cytomegalovirus replication; HFF cells, HCMV-luciferase reporter, 72 h; stronger effect = lower value; activity change, negative = inhibition, % at 57.5 µM; hit rate 4.5% among 410,000; in the data active = activity change below about -60%; inconclusive = no clear call, values can overlap the other calls; inactive = above about -39%
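Luciferase read-out from HCMV-luciferase-infected HFFs (MOI 1 PFU/cell) 72 h post infection at 37C; compounds added after 16 h cell attachment; activity normalized between buffer-only basal and Salinomycin (10uM) inhibitor controls.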
MARV entry inh = inhibitors of Marburg virus binding or cell entry. Potency, µM (top dose mostly 37.8 µM), for inactives: top-dose activity change, negative = inhibition, actives largely listed as inhibitors. hit rate 1.8% among 300,000. Marburg virus pseudotyped entry inhibition, cell reporter; calls by dose curve; tested in HEK293 cells; also: potency is read from the fitted curve at half-maximal effect
HCV inhibitor = inhibitors of hepatitis C virus infection; Huh7.5.1 HCVcc-Cre infection, luciferase reporter, 44 h; Potency, µM (series often up to 41.8 µM), for the others: top-dose activity change, negative = inhibition, usual class: inhibitors; hit rate 3.4% among 340,000; AID 651820; active = well fitted inhibition curve with a large enough effect; inconclusive = small, poorly fitted or top-dose-only effect, or another doubt; inactive = no such curve, though single readings can be large or run the other way; also: potency is read from the fitted curve at half-maximal effect
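Whole-lifecycle infectious HCVcc-Cre system; cells 1,000/well, compound then virus (~0.5 moi) added 4 h after plating, 44 h culture. Luciferase read 15 sec following 15 min substrate incubation, room temp.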
Vaccinia Venus = vaccinia inhibition (Venus reporter). Vaccinia virus Venus reporter expression, fluorescence. Potency, µM (top dose mostly 36.5 µM), without a hit: at the top dose activity change, negative = inhibition, most hits filed as inhibitors. hit rate 0.46% among 330,000; calls by dose curve; tested in A549 cells; also: potency is read from the fitted curve at half-maximal effect; nearly all actives have a fitted effect of over 30% in size
Vaccinia mCherry = vaccinia inhibition (mCherry reporter) | Vaccinia virus mCherry reporter infection, fluorescence | Potency, µM (doses to about 36.5 µM), for inactives: at the top dose activity change, negative = inhibition, hits mostly inhibitors | hit rate 0.63% among 310,000; calls by dose curve; tested in A549 cells; also: potency is read from the fitted curve at half-maximal effect; nearly all actives have a fitted effect of over 35% in size
* hit, by the source's call; i = inactive; ? = inconclusive; / = no result given; [ ] = dose if it differs, or a comment. Rows were chosen to be rich in hits. Some 7.8% of all compounds tested hit in one or more screens of this group. % is scaled to controls: 0 for no effect and ±100 for the full control effect.

SMILES	LASV entry inh	HCMV antiviral	MARV entry inh	HCV inhibitor	Vaccinia Venus	Vaccinia mCherry
Cc1cc(C)cc(N2C(=O)NC(=O)/C(=C\C=C\c3ccco3)C2=O)c1	?	-99*	?	?	22%	-4%
Cc1ccc(-c2csc(NC(=O)C[n+]3cc(-c4ccccc4)n4c3CCC4)n2)cc1	?	4	?	2µM*	?	-17%
COc1ccccc1Nc1c2c(nc3ccc(N)cc13)CCCC2	/	-31	/	?	/	/
Cc1cccc(NC(=O)c2ccc(F)c(S(=O)(=O)N3CCN(c4ccc(F)cc4)CC3)c2)c1	?	-73*	/	/	?	?
Cc1cc(C)n(CCc2nc(-c3ccco3)cs2)n1	-11%	-105*	12%	-2%	/	/
CC(=O)Nc1ccccc1OCC(=O)c1cc(C)n(Cc2cccs2)c1C	-30%	-94*	?	?	/	/
O=C(Cc1cccs1)N[C@@H]1c2ccccc2CC[C@@H]1OCc1ccccc1	/	-17	/	6%	2%	i
Cc1ccc(NC(=O)Cn2cc3c(n2)CCCCC3)cc1	-2%[46.1 µM]	-3	15%[46.1 µM]	/	-13%	-11%
COc1ccc(O[C@H]2C=C[C@@H](c3ccccc3)O[C@H]2COC(=O)CCC(C)=NO[C@H](C)c2cn([C@H](CO)Cc3ccccc3)nn2)cc1	?	/	-9%[14.2 µM]	/	/	/
COc1cc(/C=C(\C#N)c2nc3ccccc3s2)cc([N+](=O)[O-])c1O	0%	-62*	?	1%	-2%	-10%
COc1ccc2nc(N(Cc3cccnc3)C(=O)c3ccc4c(c3)OCCO4)sc2c1	6%[46.1 µM]	40	/	/	-7%[7.34 µM]	1%[7.34 µM]
COCCNC(=O)[C@H]1[C@H](CO)[C@H]2Cn3c(ccc(-c4ccc(F)cc4)c3=O)[C@@H]1N2C(=O)NC(C)C	/	3	/	/	/	/
COC(=O)c1ccccc1C(=O)N1CCc2c(cnc(C)c2CNC(=O)c2ccccc2F)C1	/	/	/	/	-5%	-11%
CCCCN(CC)Cc1ccc(CNC(=O)Nc2ccc(OCC)cc2)o1	2%	-10	?	13µM*	/	/
O=C(NCCc1ccc(Cl)cc1)C1CC(=O)N(C2CCCC2)C1 (stereo not drawn)	/	-39	/	1%	10%[7.34 µM]	6%[7.34 µM]
CCCN(CCC)C(=O)c1ccc2c(=O)n(Cc3ccco3)c(=S)[nH]c2c1	-22%	-90*	6%	-13%	/	/
Cc1ccc(C(=O)Nc2cccc(C(=O)OCc3cc(=O)n4c5c(sc4n3)CCCC5)c2)cc1	26%[46.1 µM]	-88*	/	/	-15%	-14%
O=c1[nH]c(=O)n(C2CC(O)C(CO)O2)cc1Br (stereo not drawn)	4%[46.1 µM]	8	?	1%	-20%	?
Nc1ccc(C#Cc2c(-c3ccsc3)oc3ccc(N4CCOCC4)cc23)cc1	/	31	/	-23%[8.37 µM]	-29%	-28%
CCc1ccc(N2C=C(C(=O)OC)C(c3cccc4ccccc34)C(C#N)=C2N)cc1 (stereo not drawn)	/	-101*	/	/	-8%	6.3µM*
Cc1sc2nc(CN(Cc3cccs3)C(=O)NC3CCCCC3)[nH]c(=O)c2c1C	?	-25	?	11µM*	?	-28%
CCNc1nc(NC(C)(C)C)nc(N2CCCCC2)n1	?	-72*	2µM*	?	-21%	-22%
COc1ccc(NC(=O)Cn2c(=O)n(-c3ccccc3)c(=O)c3sccc32)c(OC)c1	/	-39	/	10%	/	/
COC(=O)c1c(NC(=O)c2ccccc2)sc(Cc2ccccc2)c1C	-7%	-62*	4%	0%	/	/
CC(=O)c1c(C)n(-c2cccc(C)c2)c2ccc(OC(=O)COc3ccccc3)cc12	-13%[46.1 µM]	-63*	-17%[46.1 µM]	/	-1%	-12%
SMILES	LASV entry inh	HCMV antiviral	MARV entry inh	HCV inhibitor	Vaccinia Venus	Vaccinia mCherry
Cc1cccn2c(=O)c3cc(C(=O)N(Cc4ccccc4)C(C)C)sc3nc12	?	-14	4µM*	/	-7%	-6%
CCOc1cc(CNCCO)cc(Br)c1OCc1ccc(Cl)cc1Cl	-24%	2	?	?	13µM*	/
COC(=O)C1=C(C)N(Cc2ccc(C(F)(F)F)cc2)C(=NCc2ccccc2)NC1c1cccc(F)c1 (stereo not drawn)	/	-99*	/	/	/	/
Nc1nccc(-c2ccc(-n3cnc4ccccc43)cc2)n1	22%	-70*	?	-7%	-19%	i
Cc1ccc(-c2onc(C)c2C)cc1S(=O)(=O)N1CC(C)Oc2ccccc21 (stereo not drawn)	/	?	/	13µM*	-7%[7.34 µM]	-6%[7.34 µM]
Cc1c(C(=O)Nc2nccs2)sc2nc(-c3cccs3)cc(C(F)(F)F)c12	-25%	?	?	11µM*	/	/
Cc1oc(-c2ccccc2F)nc1CS(=O)(=O)CC(=O)N1CCCCCC1	/	-23	1%	-27%	-22%	?
O=C(c1cccn(Cc2ccc(Cl)c(Cl)c2)c1=O)N1CCOCC1	0%	-23	-2%	1%	/	/
CCn1c(-c2ccccc2F)nc2cc(NC(C)=O)cc(C(=O)N3CCNC(=O)C3CC(=O)OC)c21 (stereo not drawn)	/	/	/	/	-10%	-14%
CC1=CC(c2ccc(Cl)cc2)n2ncnc2N1 (stereo not drawn)	/	?	/	0.89µM*	-4%	i
COc1ccc(-c2cn(Cc3ccc(C(=O)c4ccccc4)cc3)nn2)cc1	/	-82*	/	-12%[8.37 µM]	?	?
CC1CCCc2cc(OS(=O)(=O)C(F)(F)F)ccc2OC(=O)CC1 (stereo not drawn)	/	-5	/	/	/	/
Cc1ccc(C(=O)n2c(-c3ccccc3)cnc2SCC(=O)Nc2ccccc2)cc1	1%	-74*	?	-6%	-10%	i
COc1ccccc1CNc1nc(NC(C)C)nc2cc(-c3ccccc3)sc12	/	-36	/	/	?	?
CC(C)(C)C1CCc2nc(NC(=O)c3cccc(Cl)c3)sc2C1 (stereo not drawn)	1%[46.1 µM]	-90*	?	/	-13%	0%

Source: PubChem (National Center for Advancing Translational Sciences (NCATS))
